Data from PubChem BioAssay AID1159580 (chemical genetic matrix, 2015).
Hit rate of the full screen: of about 5,500 compounds, about 2,000 (36%) were called active. Another 18% or so got no clear call; they are omitted. This is one part of the list. A number with no mark means an inactive call. Cut-off read from the data, not from the text of the source: active = normalized growth mostly below about 0.91 (no sharp cut-off); inconclusive = no clear call, values can overlap the other calls; inactive = mostly above about 0.92.

Test: chemical genetic growth profiling, strain panel (AID 1159580);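 note: tested at 20 µM; growth read once vehicle control cultures reached saturation at 30 °C; 1 = growth at the plate median or of vehicle wells; lower values mean less growth of the strain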
Settings: S. cerevisiae deletion strains, growth OD

COC(=O)[C@H](NC(=O)c1cc(-c2ccccc2)nc2ccccc12)c1ccccc1
normalized growth (locus YAL013W, strain DEP1, hits give low values): 1.02
normalized growth (locus YAL040C, strain CLN3, hits give low values): 1.01
normalized growth (locus YCL061C, strain MRC1 (second series), hits give low values): 0.998
normalized growth (locus YDR363W, strain ESC2, hits give low values): 0.989
normalized growth (locus YER002W, strain NOP16, hits give low values): 1.01
normalized growth (locus YGR078C, strain PAC10, hits give low values): 0.984
normalized growth (locus YJR075W, strain HOC1, hits give low values): 1
normalized growth (locus YNL128W, strain TEP1, hits give low values): 0.996
normalized growth (locus YNL153C, strain GIM3, hits give low values): 1
normalized growth (locus YNL175C, strain NOP13, hits give low values): 1.01
normalized growth (locus YNL197C, strain WHI3, hits give low values): 0.989
normalized growth (locus YNL224C, strain SQS1, hits give low values): 1.02
normalized growth (locus YNL322C, strain KRE1, hits give low values): 0.999
normalized growth (locus YOR083W, strain WHI5 (second series), hits give low values): 1.06
normalized growth (locus YPL055C, strain LGE1, hits give low values): 0.99
normalized growth (locus YPL241C, strain CIN2, hits give low values): 0.999

NNC(=O)c1oc2nc(-c3ccccc3)cc(-c3ccccc3)c2c1N
normalized growth (locus YAR019C, strain CDC15, hits give low values): 0.972
normalized growth (locus YBL105C, strain PKC1, hits give low values): 0.986
normalized growth (locus YBR135W, strain CKS1, hits give low values): 0.984
normalized growth (locus YBR136W, strain MEC1, hits give low values): 0.985
normalized growth (locus YBR160W, strain CDC28, hits give low values): 0.987
normalized growth (locus YDL017W, strain CDC7, hits give low values): 0.985
normalized growth (locus YDL028C, strain MPS1, hits give low values): 0.983
normalized growth (locus YDL101C, strain DUN1, hits give low values): 0.981
normalized growth (locus YDL108W, strain KIN28, hits give low values): 0.978
normalized growth (locus YDL132W, strain cdc53, hits give low values): 0.971
normalized growth (locus YDL214C, strain PRR2, hits give low values): 0.921
normalized growth (locus YDR052C, strain DBF4, hits give low values): 0.997
normalized growth (locus YDR054C, strain cdc34, hits give low values): 0.962
normalized growth (locus YDR226W, strain ADK1, hits give low values): 0.985
normalized growth (locus YDR477W, strain SNF1, hits give low values): 0.934
normalized growth (locus YER123W, strain YCK3, hits give low values): 0.913
normalized growth (locus YER133W, strain GLC7, hits give low values): 0.93
normalized growth (locus YFL009W, strain cdc4, hits give low values): 0.983
normalized growth (locus YFL029C, strain CAK1, hits give low values): 0.965
normalized growth (locus YFR003C, strain YPI1, hits give low values): 0.984
normalized growth (locus YFR019W, strain FAB1, hits give low values): 0.924
normalized growth (locus YFR028C, strain CDC14, hits give low values): 0.976
normalized growth (locus YGR040W, strain KSS1, hits give low values): 0.93
normalized growth (locus YGR052W, strain FMP48, hits give low values): 0.952
normalized growth (locus YGR092W, strain DBF2, hits give low values): 0.943
normalized growth (locus YHR030C, strain SLT2, hits give low values): 0.979
normalized growth (locus YHR079C, strain IRE1, hits give low values): 1.01
normalized growth (locus YHR082C, strain KSP1, hits give low values): 0.998
normalized growth (locus YHR205W, strain SCH9, hits give low values): 0.914
normalized growth (locus YIL147C, strain SLN1, hits give low values): 0.984
normalized growth (locus YJL095W, strain BCK1, hits give low values): 0.891
normalized growth (locus YJL128C, strain PBS2, hits give low values): 0.95
normalized growth (locus YJL157C, strain FAR1, hits give low values): 0.924
normalized growth (locus YJR016C, strain ILV3, hits give low values): 0.98
normalized growth (locus YJR066W, strain TOR1 (second series), hits give low values): 0.887
normalized growth (locus YJR066W, strain TOR1, hits give low values): 0.983
normalized growth (locus YKL048C, strain ELM1, hits give low values): 0.956
normalized growth (locus YKL067W, strain YNK1, hits give low values): 0.948
normalized growth (locus YKL101W, strain HSL1, hits give low values): 0.937
normalized growth (locus YKL193C, strain SDS22, hits give low values): 0.977
normalized growth (locus YKL203C, strain TOR2, hits give low values): 0.989
normalized growth (locus YLR113W, strain HOG1, hits give low values): 0.813 (active)
normalized growth (locus YLR133W, strain CKI1, hits give low values): 0.942
normalized growth (locus YLR403W, strain SFP1, hits give low values): 0.924
normalized growth (locus YML070W, strain DAK1, hits give low values): 0.899
normalized growth (locus YMR001C, strain CDC5, hits give low values): 0.988
normalized growth (locus YMR205C, strain PFK2 (second series), hits give low values): 0.953
normalized growth (locus YMR277W, strain FCP1, hits give low values): 0.983
normalized growth (locus YNL006W, strain LST8, hits give low values): 0.978
normalized growth (locus YNL020C, strain ARK1, hits give low values): 0.935
normalized growth (locus YNL161W, strain CBK1, hits give low values): 0.989
normalized growth (locus YNL183C, strain NPR1, hits give low values): 0.946
normalized growth (locus YNL207W, strain RIO2, hits give low values): 0.965
normalized growth (locus YNL222W, strain SSU72, hits give low values): 0.981
normalized growth (locus YNL307C, strain MCK1 (second series), hits give low values): 0.895
normalized growth (locus YOL078W, strain AVO1, hits give low values): 0.954
normalized growth (locus YOL136C, strain PFK27, hits give low values): 0.844
normalized growth (locus YOR061W, strain CKA2, hits give low values): 0.958
normalized growth (locus YOR119C, strain RIO1, hits give low values): 0.996
normalized growth (locus YOR231W, strain MKK1, hits give low values): 0.884
normalized growth (locus YOR329C, strain SCD5, hits give low values): 0.985
normalized growth (locus YPL031C, strain PHO85, hits give low values): 0.907
normalized growth (locus YPL153C, strain RAD53, hits give low values): 0.953
normalized growth (locus YPL204W, strain HRR25, hits give low values): 0.907
normalized growth (locus YPL209C, strain IPL1, hits give low values): 0.982
normalized growth (locus YPL256C, strain CLN2, hits give low values): 0.939
normalized growth (locus YPR025C, strain CCL1, hits give low values): 0.984
normalized growth (locus YPR106W, strain ISR1, hits give low values): 0.977
normalized growth (locus YPR111W, strain DBF20, hits give low values): 0.961
normalized growth (strain NNK1, hits give low values): 0.97
normalized growth (strain TSCII, hits give low values): 0.98
